# Test results taken from PubChem BioAssay (NCATS).
# Results filed as inconclusive are left out. Where a call stands in place of a potency, no number is given. The source made the active and inactive calls. The call rests on the fitted dose curve; in most records, active means well fitted cell-killing curve with a large enough effect; inconclusive means small, poorly fitted or top-dose-only effect, or effect the other way; inactive means flat fitted curve, though single readings scatter.
# System: CAOV3
# Experiment: Primary qHTS to identify gynecologic anti-cancer compounds using libraries of approved drugs and bioactive compounds (AID 1345084); further: nearly all actives have a fitted effect of over 55% in size
# Conditions: Gynecologic cancer cell panel viability, ATPlite luminescence, 48 h; series mostly up to 57.5 µM
# In short: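 Cytotoxicity screen measuring ATP content by luciferase luminescence. Each compound is applied at five concentrations for 48 h at 37 C with 5% CO2.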
row,Structure (SMILES),Potency
1,O=C(/C=C/C=C/c1ccc2c(c1)OCO2)N1CCCCC1,inactive
2,COc1ccc(C2(O)c3c(ccc4c3OC(C)(CCC=C(C)C)C=C4)NC(=O)C2OC)cc1 (stereo unspecified),inactive
3,Cc1ccc(C)c(NC(=O)CNS(=O)(=O)c2ccc3[nH]c(=O)oc3c2)c1,inactive
4,COc1cc(C(C)=O)ccc1O[C@@H]1O[C@H](CO[C@@H]2OC[C@@H](O)[C@H](O)[C@H]2O)[C@@H](O)[C@H](O)[C@H]1O,inactive
5,COC(=O)c1[nH]c(=O)c2ccccc2c1-c1ccc[nH]1,inactive
6,O=C(O)CCc1cc2ccoc2cc1O[C@@H]1O[C@H](CO)[C@@H](O)[C@H](O)[C@H]1O,inactive
7,CCOC(=O)CSc1nc2c(sc3ccccc32)c(=O)n1CCCN1CCCC1,inactive
8,FC(F)(F)Oc1ccc(-c2ccc3nnc(C(F)(F)F)n3c2)cc1,inactive
9,N#Cc1ccc(C2CCCc3cncn32)cc1 (stereo unspecified),inactive
10,C=C1C2CCC3C(CCC4[C@@]3(C)CCC[C@@]4(C)C(=O)O)(C2)[C@@H]1OC(=O)/C(C)=C\C (stereo partly specified),inactive
11,Cc1nnc(-c2sc(NC(=O)[C@H](C(C)C)n3c(=O)[nH]c4ccccc4c3=O)nc2C)o1,inactive
